# Measured values: the supplement of paper PMC11417369
# ± gives the standard deviation of the averaged measurements. In all, about 25,000 sequences were measured (“ln(normalized median fluorescence intensity)”: median about 8.6, highest 2% from about 10 on). This is one part of a sample in which the highest values are shown more often than they occur.
# Tested on: PfAP2-EXP AP2 domain (GST-tagged)
# Assay: gcPBM binding intensity (ln(normalized median fluorescence intensity)); higher = stronger DNA binding
# In short: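 An Agilent 4 × 180k array of primer-extended double-stranded 36-bp intergenic genomic probes, with negative controls, was incubated for 1 h with GST-tagged P. falciparum DNA-binding domains expressed in E. coli. Alexa488 anti-GST antibody detected bound protein, scanned at 488 nm. Binding intensity is the highest Masliner-normalised natural-log median intensity across replicate spots of either probe orientation.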
row,Sequence,gcPBM binding intensity (ln)
1,TATATAAACATATAAACATGCAATATATATATGTTA [TGCATGCA_site765],8.43 ± 0.2
2,TGAATACTTATGTTCGCACACATGCAAATTAAAAAA [CACACA_site4048],8.62 ± 0.22
3,TTAATATTAATTATATGTACATATAATATATATATA [XGTACX_site1757],9.18 ± 0.13
4,TAATTTTTTTTAATAACACACATATAAATATAAATA [CACACA_site6521],8.17 ± 0.45
5,GAAACGTTTTTGAGTAGTACACACACAATAAGGATG [XGTACX_site6809],9.02 ± 0.45
6,AAAATATTTCATATATGTACTTAAAAAAAAAAAAAA [XGTACX_site5399],8.27 ± 0.38
7,CCCCCCCACGGACACACACACATACATACCACATAT [CACACA_site5303],10.3 ± 0.19
8,TATATAATACGAATTTGTACATATTAAATAAATTAT [XGTACX_site93],8.41 ± 0.37
9,ATTTATATTAAAAGTGTGCACTTTTTTTTTTTTTTT,8.67 ± 0.042
10,TTTTAAATAAATCATGCATGCACATATAATTATATT [TGCATGCA_site151],9.94 ± 0.33
11,AGGATATATAAGTATACACACATATTTATATTTATA [CACACA_site6239],8.23 ± 0.42
12,ATTTGTTCATTTGGTTGTACATAATTTATTTTTATA [XGTACX_site785],8.75 ± 0.33
13,GTTATATATATATATATATATATATATATTTTTTTT [GTGCAC_negctrl_site597],8.84 ± 0.15
14,AAAAAATTAAAAATCACACATAAATATATATAAAAA [CACACA_site4192],8.45 ± 0.4
15,CATAAACTTTTTAACACACACTTATATATATATATA [CACACA_site4747],10.3 ± 0.23
16,ATATATTTTATATGTGTGCACTATATATATATATAT,10.3 ± 0.18
17,ATTTGTATATATTAATGTACACACATGCGTATGTTC [XGTACX_site7579],8.73 ± 0.41
18,CTGAAGAAACTACAACGTACAAAATATGTATATATT [XGTACX_site3779],8.55 ± 0.4
19,TGCTTATCCATTTCTACACACAAAAAAAAAAAAAAA [CACACA_site37],8.28 ± 0.28
20,TAATTTAAAAATTCCTGTACTCAGTTTTTTCTATTT [XGTACX_site4961],8.48 ± 0.39
21,ATTATGTGCCAATACACACACACATATATATATATA [CACACA_site468],9.91 ± 0.44
22,AACGAAATCATCAAGTGTACTAGTTTATTATTAATA [XGTACX_site6161],8.38 ± 0.42

row,Sequence,gcPBM binding intensity (ln)
1,TAAAATTAATTTCTGTTGCACTTATTATTAATTAAC,8.84 ± 0.4
2,ATAGCATATATTTTTTGTACATATGTTATATATATA [XGTACX_site2184],8.96 ± 0.071
3,TATGTGAAATAAGGATGTACAATTTTGATTTCCCCA [XGTACX_site8389],8.86 ± 0.52
4,TTTTTTAAAATAATAGGTACACATAAAAAAAAAAAA [XGTACX_site2517],8.72 ± 0.67
5,AGTATAGATGTATACACACACCAAACGTTAAAAAAA [CACACA_site7443],8.71 ± 0.53
6,CCCGTAAATTATGAGTGTACGTTATTTTTTAAAATG [XGTACX_site3946],8.81 ± 0.49
7,TTTTTATATGTTAAGTGTACGTTTACATTTTATACT [XGTACX_site3485],8.63 ± 0.36
8,TATATATATATATATACACACATATACATATTGTTT [CACACA_site3499],10.2 ± 0.32
9,ATGGTCTGTTAAAGATGTACTTTTTAAAAATAAACG [XGTACX_site2583],8.48 ± 0.25
10,CATTATATGATTTATGTGCACATTCATTTATTTTAA,8.83 ± 0.099
11,TATAAAATACTGTATCGATGGGGGAGGGCGCAGGGG [TGCATGCA_negctrl_site250],10.3 ± 0.11
12,ATATATATATATATATGTACTTATTTATTTATTTAT [XGTACX_site4645],10.2 ± 0.51
13,TAGCTCGTTCGGAGCACACACATATATATATATATA [CACACA_site1948],10.3 ± 0.28
14,TATAAAATAAATAACAAAAAAAATAAAATAAAAATA [TGCATGCA_negctrl_site297],8.47 ± 0.47
15,ATAATGTAGAACTAGAGTACATAAAAAAATAAACAT [XGTACX_site5205],9.06 ± 0.47
16,TTATTAATATTGCATGCACACTATATAATAATTGAA [CACACA_site8258],10.11 ± 0.057
17,ATTTTTTTTTTTAATACACACAATTTTGATGAAGCA [CACACA_site3157],8.26 ± 0.41
18,ATATATATATATATATGTACATATTGTATCTTATAC [XGTACX_site5466],10.2 ± 0.4
19,TGGAAAATTATTAACACACACATATAAATATATATA [CACACA_site46],8.4 ± 0.45
20,AAAAAAAAAAAAAAAAATATATTTATGAAATAAAAA [TGCATGCA_negctrl_site262],8.405 ± 0.078
21,TTTATATTTATATATACACACATATACATCCTATTT [CACACA_site3079],8.54 ± 0.31
22,TATATATATGTATGATGTACATATATGCATATATAT [XGTACX_site3399],8.54 ± 0.23

row,Sequence,gcPBM binding intensity (ln)
1,AATGGGTAAACATACACACACACATATATATATATA [CACACA_site1991],10.1 ± 0.33
2,CGTATTATTATATAAACACACAAGGGGGCATGTATA [CACACA_site745],9.83 ± 0.042
3,ATATAATAATTGTACACATGCACACACAAATATTAT [TGCATGCA_site204],8.9 ± 0.29
4,ATATATATATATATATGTACATAGAGAAGTATCTTT [XGTACX_site4737],10.4 ± 0.17
5,TAAAAAAAAAAAAAAAGTACACACATACATATAAAT [XGTACX_site3752],8.61 ± 0.44
6,TATACATTTATGTACACACACATATAGGTATATTTA [CACACA_site7408],8.47 ± 0.099
7,ATATTTTATATAATAGTGCAAATAATATTAAATAAT,8.66 ± 0.21
8,AAATATAAAAAAAAAAGTACTTTGTTACTTTTCTAT [XGTACX_site6034],8.04 ± 0.36
9,AAAAGATAATTATGCACACACACACCCAGACACAAC [CACACA_site5428],9.11 ± 0.4
10,ATTTTTATAGAATGAACACACATATTATAGCATTTA [CACACA_site6842],8.45 ± 0.38
11,AATATATTCCACATGTGTACATATATATATATATAT [XGTACX_site8006],10.3 ± 0.24
12,ATTATTAAAAAGATGTAAATAAATGAATATATGCTT [CACACA_negctrl_site539],8.47 ± 0.39
13,CATAGATACATACACGCACACACATATATATATATA [CACACA_site13],9.97 ± 0.36
14,AATTATATTTGAAATACACACATAAAAACCATATAG [CACACA_site7598],8.89 ± 0.51
15,TAATAATTAATTAATATAATATTTTTTCATAATTAT [XGTACX_negctrl_site602],8.22 ± 0.4
16,TATATATATATATATTGTACATATATTATTATATAT [XGTACX_site7447],10.2 ± 0.57
17,TTTTTCTTAAAAAATTGTACACATATATATATATAT [XGTACX_site542],10.3 ± 0.22
18,ATAAAAAATTTAAGTATTTTTTACAAACCTATAAAT [GTGCAC_negctrl_site51],8.18 ± 0.38
19,TATTATTTTTCATATGCATGCAAAAATAAAAAAATA [TGCATGCA_site350],9.63 ± 0.35
20,CCTATAATAAATAATACACACATATTGTAAATATAT [CACACA_site7496],8.46 ± 0.53
21,AACTTATTAAGCCCTCCACATTTCTCTACTACAACT [CACACA_negctrl_site1552],8.61 ± 0.43
22,ATAAGAAGGAACATAAATATATCATAAAAAAAAAAA [GTGCAC_negctrl_site169],8.56 ± 0.35

row,Sequence,gcPBM binding intensity (ln)
1,TTTTTTCTTTCTTTCAAACACACATTAATTTTATTC [CACACA_site2733],8.66 ± 0.49
2,GTATGTATATATGTATGTACTTATGTATCATTATTA [XGTACX_site2438],8.35 ± 0.26
3,ATATATATATATGTGTGTACTTAAAAATATAATGCA [XGTACX_site7753],10.2 ± 0.14
4,GGTATACACAAGTATACACACATATAAATATAAATA [CACACA_site7511],8.5 ± 0.45
5,AATTAGATACTAACAAGTACATATATATATATATAT [XGTACX_site2252],10.2 ± 0.26
6,TAAAAAAAAACATATACACACAAAAACGTACACATA [CACACA_site1354],8.86 ± 0.36
7,TTCTAATATTTTTGCACACTAAACAATAAATTTCCT [CACACA_site3944],8.885 ± 0.078
8,TTAAAACCAAAACACAGTACATATATATATATATAT [XGTACX_site5668],10.3 ± 0.23
9,AAAATATAATATAATGCACACATAAAAAAAAAAAAA [CACACA_site7989],8.52 ± 0.49
10,TATTTTTTTTTTTTTTTTTTTTTAAAACATATCAAT [CACACA_negctrl_site925],7.95 ± 0.64
11,TTACGATCATCAATATGTACATATATATATATATAT [XGTACX_site4301],10.2 ± 0.3
12,TTTATAATTTATATCACACATATATCTGTAATAAAT [CACACA_site5048],8.24 ± 0.44
13,TATATTGCCCTTCACACACACACATATATATATATA [CACACA_site2492],10.2 ± 0.28
14,TAAAAAATAAAAAAAGCACACACATATATATATATA [CACACA_site8567],10.3 ± 0.25
15,TATTTAAAATATTAAATTTGTAAAGTTCGAGGGAAG [GTGCAC_negctrl_site337],8.52 ± 0.48
16,AAAAATTAACAAAAGGTGCAAACAAATAGTGGTTTT [GTGCAC_site9998],8.865 ± 0.049
17,TAAAATGTAATCTGAACACACATATTTTTTTAATAT [CACACA_site1768],8.12 ± 0.52
18,TAAATAAATATATATACACACATATATATATATATA [CACACA_site598],10.1 ± 0.36
19,TCATATTATAAAAAATGTACAAGGAAAAAATATATA [XGTACX_site337],9.06 ± 0.58
20,TATACACATATTTTTACACACATATTTTTTCATATA [CACACA_site7244],8.7 ± 0.38
21,CATATAAAAAGACACACACACACATATATATATATA [CACACA_site940],10.3 ± 0.18
22,GCCAATAAAGATGTGGTGCATTATATATATATATAT,10.3 ± 0.23
